Inconclusive results are not listed. Active and inactive are the calls of the source. Unless noted, the call rests on the fitted dose curve.
How the values were obtained:
[1] = Nuclear factor erythroid 2-related factor 2/antioxidant responsive element (Nrf2/ARE) small molecule agonists: qHTS cell viability counter screen in human keratinocytes (AID 1919968; active means well fitted curve in the direction sought with a large enough effect in the repeat runs; an effect the other way counts as inactive or inconclusive; further: nearly all actives have a fitted effect of over 55% in size; further: potency means the concentration at half of the fitted maximal effect)
In short: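 HaCaT ARE reporter line, 1,500 cells/well; 5 h settle, 37 C/5% CO2; cpd in DMSO pinned; 23 h exposure; CellTiter-Fluor, 1 h; fluorescence.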

[2] = target: Gonadotropin-releasing hormone receptor (Homo sapiens) (UniProt P30968); experiment: Human gonadotropin-releasing hormone receptor (GnRHR) small molecule agonists, calcium flux assay in GnRHR-HEK293 cells (AID 1920063); further: nearly all actives have a fitted effect of over 35% in size
In short: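 GnRHR-HEK293, 1500 cells/well, 18 h 37 C/5% CO2; Ca dye 1 h 37 C; cpd pinned (DMSO), agonist mode; kinetic FL 480/540, 3 min, 1 s reads; 15 conc, n=3.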

[3] = target: KiSS-1 receptor (Homo sapiens) (UniProt Q969F8); experiment: Human kisspeptin (KISS1R) small molecule agonists, calcium flux assay in KISS1R-HEK293 cells (AID 1920064; active means well fitted curve in the direction sought with a large enough effect in the repeat runs; an effect the other way counts as inactive or inconclusive)
In short: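 Stable human KISS1R HEK293 line; 18 h plating, 37 C/5% CO2; calcium dye 1 h 37 C; compound pin transfer; kinetic fluorescence Ex/Em 480/540, 3 min.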

[4] = G protein-coupled receptor (GPCR) small molecule agonists, calcium flux assay: HEK293 wild type cell line counter screen (AID 1920065)
In short: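 Kinetic fluorescence at Ex/Em 480/540, recorded every second over 3 min, served as the read-out after compound addition. Each compound was tested at 15 concentrations in triplicate on cells pre-loaded with calcium dye for 1 h.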

[5] = p53 small molecule agonists, cell-based qHTS assay with human liver microsomes (AID 1963577);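 further: p53 response element beta-lactamase reporter cells with liver microsomes plus NADPH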
In short: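 Metabolically competent format: test substances, human liver microsomes and NADPH (both 0.5 mg/mL final) incubated with p53RE-bla cells 16 h at 37 C. Beta-lactamase reporter signal then quantified by fluorescence.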

[6] = p53 small molecule agonists, cell-based qHTS assay with rat liver microsomes (AID 1963578)
In short: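 Each plate received p53RE-bla cells, then compound, then rat liver microsomes and NADPH (both 0.5 mg/mL final). Plates were held 16 h at 37 C, and beta-lactamase activity was detected with LiveBLAzer over 2 h.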

[7] = p53 small molecule agonists, cell-based qHTS assay with human liver microsomes: qHTS cell viability counter screen (AID 1963579); further: nearly all actives have a fitted effect of over 45% in size
In short: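 Tox21 library compounds, delivered from DMSO stocks, were tested on p53RE-bla cells together with 0.5 mg/mL human liver microsomes and 0.5 mg/mL NADPH (final) over 16 h at 37 C; CellTiter-Glo luminescence served as the cytotoxicity measure.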

[8] = p53 small molecule agonists, cell-based qHTS assay with rat liver microsomes: qHTS cell viability counter screen (AID 1963580); further: nearly all actives have a fitted effect of over 45% in size
In short: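 Viability is assessed in parallel with the p53 reporter read: HCT-116 p53RE-bla cells receive compounds plus rat microsomes and NADPH (0.5 mg/mL final apiece), incubate 16 h at 37 C, and then CellTiter-Glo luminescence is recorded.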

[9] = p53 small molecule agonists, cell-based qHTS assay: qHTS cell viability counter screen (AID 1963581); further: nearly all actives have a fitted effect of over 45% in size
In short: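 HCT-116 p53RE-bla cells, 4,000/well, plated 5 h before compound pin transfer; 16 h at 37 C; bla substrate 2 h RT; then CellTiter-Glo, 30 min RT, luminescence.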

[10] = p53 small molecule agonists, cell-based qHTS assay (AID 1963582; active means well fitted activation curve with a large enough effect in the signal ratio in the repeat runs, not every such curve was filed as active; the % refers to the signal ratio)
In short: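 Reporter line: p53RE-bla. Pre-incubation 5 h, 37 C, 5% CO2; compound (DMSO, pin tool) 16 h, 37 C; B/G FRET substrate 2 h RT; fluorescence intensity read.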

[11] = target: 5-hydroxytryptamine receptor 2A (Homo sapiens) (UniProt P28223); experiment: 5-hydroxytryptamine receptor 2A (HTR2A) small molecule antagonists, cell-based qHTS assay (AID 1963586); further: nearly all actives have a fitted effect of over 45% in size
In short: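 Antagonist-mode intracellular calcium assay: DOI (4 nM) added after 5 min compound pre-incubation at room temperature to dye-loaded HTR2A-CHO cells. Fluorescence followed for 3 min, sampled every second.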

[12] = target: 5-hydroxytryptamine receptor 2A (Homo sapiens) (UniProt P28223); experiment: 5-hydroxytryptamine receptor 2A (HTR2A) small molecule agonists, cell-based qHTS assay (AID 1963587); further: nearly all actives have a fitted effect of over 30% in size
In short: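 CHO cells stably expressing human HTR2A, plated 18 h, loaded with calcium dye 1 h at 37 C. Agonist mode: compounds added and intracellular calcium fluorescence recorded kinetically for 2 min at 1 sec intervals.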

[13] = target: Muscarinic acetylcholine receptor M1 (Homo sapiens) (UniProt P11229); experiment: Cholinergic receptor muscarinic 1 (CHRM1) small molecule antagonists, cell-based qHTS assay (AID 1963588); further: nearly all actives have a fitted effect of over 40% in size; further: potency means the concentration at half of the fitted maximal effect
In short: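 CHRM1-CHO calcium-flux assay, antagonist mode. Cells were seeded 18 h, dye-loaded 1 h at 37 C and given compound for 5 min at RT, then acetylcholine was added at 50nM. FDSS fluorescence was read 3 min; 15 concentrations, three runs.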

[14] = target: Muscarinic acetylcholine receptor M1 (Homo sapiens) (UniProt P11229); experiment: Cholinergic receptor muscarinic 1 (CHRM1) small molecule agonists, cell-based qHTS assay (AID 1963589); further: nearly all actives have a fitted effect of over 35% in size
In short: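 Human M1 in stable CHO line; 18 h plating, 1 h dye load 37 C; cpd added (agonist mode); Ca2+ fluorescence kinetic read, 1 s intervals; 15 conc, 3 runs.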

[15] = cAMP Responsive Elements (CRE) small molecule agonists, cell-based qHTS assay (AID 1963590)
In short: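 HEK 293T CRE-bla, 2,000 cells/well, 18 h preincubation 37 C/5% CO2; cpds (DMSO) pinned, 3 h; LiveBLAzer B/G FRET substrate, 2 h RT.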

[16] = target: Beta-2 adrenergic receptor (Homo sapiens) (UniProt P07550); experiment: Adrenergic beta2 receptor (ADRB2) small molecule antagonists, cell-based qHTS assay (AID 1963592); further: series mostly up to about 92 µM; nearly all actives have a fitted effect of over 50% in size
In short: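 Cells (CHO, stable ADRB2 overexpression) incubated 18-20hr at 37C; compounds added from DMSO; agonist mix (1nM isoproterenol, 100uM IBMX, 25uM Ro-20-1724) added; 0.5hr RT; d2-cAMP and anti-cAMP-cryptate added; 1hr RT; 665/615 nm read.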

[17] = target: Beta-2 adrenergic receptor (Homo sapiens) (UniProt P07550); experiment: Adrenergic beta2 receptor (ADRB2) small molecule agonists, cell-based qHTS assay (AID 1963593);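 further: CHO cells stably overexpressing human ADRB2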
In short: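 CHO cells stably over-expressing ADRB2 were plated overnight at 37C, then dosed with compounds plus a stimulation mix containing 100uM IBMX and 25uM Ro-20-1724 for 0.5hr at room temperature. cAMP was measured by HTRF competition, 1hr.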

[18] = target: D(2) dopamine receptor (Homo sapiens) (UniProt P14416); experiment: Dopamine D2 receptor (DRD2) small molecule agonists, cell-based qHTS assay (AID 1963594); further: nearly all actives have a fitted effect of over 35% in size
In short: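 HEK293 cells stably expressing human DRD2, pre-treated with PDE inhibitor Ro20-1724 (0.1 mM final) and compound 10 min at room temperature, then stimulated with NKH477 (200nM […]) for 30 min. cAMP read by HTRF (665/620 nm).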

[19] = target: D(2) dopamine receptor (Homo sapiens) (UniProt P14416); experiment: Dopamine D2 receptor (DRD2) small molecule antagonists, cell-based qHTS assay (AID 1963595; active means well fitted inhibition curve with a large enough effect in the signal ratio in the repeat runs, with a control signal flat; the % refers to the signal ratio)
In short: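 In this cell-based antagonist screen, compounds act for 10 min at room temperature before a 30 min challenge with 12 nM quinpirole and 200 nM NKH477. cAMP is quantified by HTRF competition in DRD2-HEK293 cells containing 0.1 mM Ro20-1724.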

[20] = cAMP Responsive Elements (CRE) small molecule antagonists, cell-based qHTS assay (AID 1963591; active means well fitted inhibition curve with a large enough effect in the signal ratio in the repeat runs, not every such curve was filed as active; the % refers to the signal ratio; further: potency means the concentration at half of the fitted maximal effect)
In short: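 Beta-lactamase reporter read by FRET substrate (LiveBLAzer B/G) after 2 h at room temperature. CRE-bla HEK293T cells had received compound plus 0.25 uM (final) NKH477 for 3 h at 37 °C.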

Measured: Potency

Chain of Muscarinic acetylcholine receptor M1 (Homo sapiens) (P11229 whole entry, looked up): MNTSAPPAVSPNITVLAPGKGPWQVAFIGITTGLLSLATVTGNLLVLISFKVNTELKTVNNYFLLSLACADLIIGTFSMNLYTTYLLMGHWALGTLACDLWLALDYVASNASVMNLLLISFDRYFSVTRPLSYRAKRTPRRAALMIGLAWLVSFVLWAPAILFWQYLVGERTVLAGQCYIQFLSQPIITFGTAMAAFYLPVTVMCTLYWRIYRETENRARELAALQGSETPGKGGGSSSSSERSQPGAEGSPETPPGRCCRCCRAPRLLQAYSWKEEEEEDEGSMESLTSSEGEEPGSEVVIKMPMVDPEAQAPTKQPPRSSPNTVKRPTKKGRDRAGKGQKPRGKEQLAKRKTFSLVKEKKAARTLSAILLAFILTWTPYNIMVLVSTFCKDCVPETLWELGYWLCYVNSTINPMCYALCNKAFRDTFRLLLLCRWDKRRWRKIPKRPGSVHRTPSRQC
Chain of D(2) dopamine receptor (Homo sapiens) (P14416 whole entry, looked up): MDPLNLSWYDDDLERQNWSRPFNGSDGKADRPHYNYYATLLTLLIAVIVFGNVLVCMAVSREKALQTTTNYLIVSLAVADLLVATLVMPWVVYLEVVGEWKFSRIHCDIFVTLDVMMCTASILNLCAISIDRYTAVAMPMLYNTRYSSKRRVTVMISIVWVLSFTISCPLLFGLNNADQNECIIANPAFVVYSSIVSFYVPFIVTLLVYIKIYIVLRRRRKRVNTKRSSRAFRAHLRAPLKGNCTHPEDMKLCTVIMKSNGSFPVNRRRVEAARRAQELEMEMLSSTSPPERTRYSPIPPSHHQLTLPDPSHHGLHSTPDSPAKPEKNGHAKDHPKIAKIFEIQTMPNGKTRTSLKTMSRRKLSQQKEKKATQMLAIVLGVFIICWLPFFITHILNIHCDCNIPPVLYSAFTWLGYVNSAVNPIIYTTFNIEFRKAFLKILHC
Chain of 5-hydroxytryptamine receptor 2A (Homo sapiens) (P28223 whole entry, looked up): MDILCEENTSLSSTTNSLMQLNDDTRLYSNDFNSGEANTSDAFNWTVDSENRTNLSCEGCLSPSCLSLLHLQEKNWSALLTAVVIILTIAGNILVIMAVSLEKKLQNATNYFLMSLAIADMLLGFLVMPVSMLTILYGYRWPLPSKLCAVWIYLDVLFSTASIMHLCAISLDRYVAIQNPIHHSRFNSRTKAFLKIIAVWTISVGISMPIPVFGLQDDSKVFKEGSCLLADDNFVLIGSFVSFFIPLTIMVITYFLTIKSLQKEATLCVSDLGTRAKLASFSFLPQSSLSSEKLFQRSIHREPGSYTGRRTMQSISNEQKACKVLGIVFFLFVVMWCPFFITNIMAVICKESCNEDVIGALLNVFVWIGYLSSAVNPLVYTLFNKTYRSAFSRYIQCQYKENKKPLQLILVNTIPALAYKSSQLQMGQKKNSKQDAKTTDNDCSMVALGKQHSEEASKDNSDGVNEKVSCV
Chain of Gonadotropin-releasing hormone receptor (Homo sapiens) (P30968 whole entry, looked up): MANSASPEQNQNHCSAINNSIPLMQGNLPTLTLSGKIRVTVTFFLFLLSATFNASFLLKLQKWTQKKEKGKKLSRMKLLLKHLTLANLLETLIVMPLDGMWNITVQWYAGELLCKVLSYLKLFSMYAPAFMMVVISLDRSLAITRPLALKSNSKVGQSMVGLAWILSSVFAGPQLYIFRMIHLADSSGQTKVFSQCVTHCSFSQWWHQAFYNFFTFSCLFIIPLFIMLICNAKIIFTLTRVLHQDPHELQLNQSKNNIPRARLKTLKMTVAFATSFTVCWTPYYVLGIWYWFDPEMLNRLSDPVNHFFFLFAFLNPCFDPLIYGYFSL
Chain of Beta-2 adrenergic receptor (Homo sapiens) (P07550 whole entry, looked up): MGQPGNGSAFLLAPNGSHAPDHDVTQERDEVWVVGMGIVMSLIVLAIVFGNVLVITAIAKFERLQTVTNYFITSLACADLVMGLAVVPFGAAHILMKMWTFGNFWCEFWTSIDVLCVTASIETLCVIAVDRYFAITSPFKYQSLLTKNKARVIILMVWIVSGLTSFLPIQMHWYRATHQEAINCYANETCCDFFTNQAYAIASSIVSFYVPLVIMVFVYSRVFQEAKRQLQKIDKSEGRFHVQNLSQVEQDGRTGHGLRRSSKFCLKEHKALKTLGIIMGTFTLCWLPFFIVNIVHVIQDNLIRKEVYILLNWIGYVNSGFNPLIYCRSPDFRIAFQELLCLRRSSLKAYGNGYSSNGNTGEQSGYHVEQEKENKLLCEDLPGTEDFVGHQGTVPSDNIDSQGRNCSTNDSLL
Chain of KiSS-1 receptor (Homo sapiens) (Q969F8 whole entry, looked up): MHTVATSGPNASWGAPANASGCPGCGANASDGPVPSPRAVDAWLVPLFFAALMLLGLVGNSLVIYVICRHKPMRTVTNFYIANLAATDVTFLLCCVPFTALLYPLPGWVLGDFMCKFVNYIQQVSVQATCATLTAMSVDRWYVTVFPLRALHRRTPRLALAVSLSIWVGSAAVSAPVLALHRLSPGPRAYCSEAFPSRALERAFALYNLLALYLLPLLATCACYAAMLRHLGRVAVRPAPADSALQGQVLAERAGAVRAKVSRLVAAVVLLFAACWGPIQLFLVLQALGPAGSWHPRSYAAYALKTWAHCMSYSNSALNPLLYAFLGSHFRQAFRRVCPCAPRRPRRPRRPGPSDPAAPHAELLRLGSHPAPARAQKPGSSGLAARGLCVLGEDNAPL

O=C(CS)OCCOC(=O)CS
not listed: [20]
inactive: all other assays above

CC(C)NC(=O)c1ccc(C=O)cc1
not listed: [17]
inactive: all other assays above

CC(C(=O)O)c1ccc(C(=O)c2cccs2)cc1 (centres undefined)
not listed: [15] | [16] | [17] | [18] | [19] | [20]
inactive: all other assays above

CCCCCC
inactive: all assays above

CCCn1cc[n+](C)c1C
inactive: all assays above

CCCCCCCCCCCCSC#N
not listed: [17] | [20]
inactive: all other assays above

Cc1c(Nc2ncccc2C(=O)O)cccc1C(F)(F)F
inactive: all assays above

CCC(C)OC(=O)N1CCCCC1CCO (centres undefined)
not listed: [16] | [17]
inactive: all other assays above

CC(C)(c1ccccc1)c1ccccc1
active: [13] 1100 nM
not listed: [19]
inactive: all other assays above

CC(C)CCCC(C)CC=O (centres undefined)
not listed: [2] | [3] | [4] | [5] | [12] | [14] | [17]
inactive: all other assays above

O=C(Oc1cccc2cccnc12)c1ccccc1
active: [1] 2980 nM | [20] 23700 nM
not listed: [17] | [18]
inactive: all other assays above

Nc1nc2ccccc2n1Cc1ccc(F)cc1
not listed: [11] | [17]
inactive: all other assays above

Cc1ccccc1N=Nc1ccc(N=Nc2c(O)ccc3ccccc23)c(C)c1
not listed: [14] | [19]
inactive: all other assays above

Source: PubChem BioAssay (Tox21)
